The list is not random: actives were taken first. Their share in the collection is about 21%.
Pf growth 96h = P. falciparum growth inhibition at 96 hour, primary screen for plastid delayed-death inhibitors | P. falciparum luciferase reporter growth, 96 h | Potency, µM (highest dose often 28.7 µM), for the others: at the highest dose activity change, negative = inhibition, usual class: inhibitors | 6.9% of 320,000 active | AID 504834; further: potency means the concentration at half of the fitted maximal effect; on the % scale 0 is the no-effect control and ±100 the full control effect
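96 h incubation, 37 C, 5% CO2, of luciferase-reporter P. falciparum-infected RBCs (2% hematocrit, 0.05% parasitemia final) with test compounds; endpoint luminescence.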
Shiga toxin inh = blocks Shiga toxin action in Vero cells. Vero cells, Shiga toxin protein synthesis inhibition reporter. inhibition, % at 38.7 µM. 9.2% of 290,000 active. AID 2315; in the data active means inhibition mostly above about 28%, no sharp cut-off; inactive means mostly below about 43%; further: 0% is about no effect
SARS PLP yeast = SARS-CoV PLP inhibition in yeast; S. cerevisiae expressing SARS-CoV PLpro, growth rescue; Potency, µM (series often up to 32.9 µM), inactives show at the highest dose activity, positive = growth rescue, most hits filed as activators; 0.19% of 330,000 active; AID 485353; calls by dose curve; further: potency means the concentration at half of the fitted maximal effect; 0% is about no effect; nearly all actives have a fitted effect of over 55% in size
CHX counter = counter-screen for Shiga toxin inhibitors: cycloheximide protein synthesis inhibition. cell reporter, cycloheximide protein synthesis inhibition counterscreen. max response, %. 12% of 300,000 active; in the data active means max response mostly above about 13%, no sharp cut-off; inactive means mostly below about 14%; further: read at 38.3 µM for the half of the compounds with a filed dose; 0% is about no effect
Pf growth 48h = P. falciparum growth inhibition at 48 hours (one generation) | P. falciparum luciferase growth in erythrocytes, 48 h | Potency, µM (series often up to 28.7 µM), for the others: at the top dose activity change, negative = inhibition, usual class: inhibitors | 5.9% of 310,000 active | AID 504832; further: potency means the concentration at half of the fitted maximal effect; on the % scale 0 is the no-effect control and ±100 the full control effect
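First compound was added to culture medium, then infected red cells at 0.1% parasitemia and 2% hematocrit (final). After incubation at 37 C under 5% CO2, luciferase detection reagent was dispensed and light output recorded.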
NS1 function inh = blocks influenza NS1 protein function; 0.4% of 270,000 active; AID 2326; Potency, µM (series often up to 46.1 µM), for inactives: at the highest dose activity, positive = more growth; calls by dose curve; further: potency means the concentration at half of the fitted maximal effect; actives are rising curves; nearly all actives have a fitted effect of over 50% in size
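Read-out: OD600 growth recovery of NS1-expressing budding yeast. Cells grown overnight at 30C in -URA glucose medium, washed, resuspended and diluted 1:100 in 2% galactose assay medium, pH 6.0. Same strain lacking NS1 served as positive control.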
Starred values were filed as active, the others as inactive; ? = inconclusive; · = not tested or not shown. Unless noted, the call rests on the fitted dose curve; in most records, active means well fitted inhibition curve with a large enough effect; inconclusive means small, poorly fitted or top-dose-only effect, or another doubt; inactive means no such curve, though single readings can be large or run the other way.

SMILES	Pf growth 96h	Shiga toxin inh	SARS PLP yeast	CHX counter	Pf growth 48h	NS1 function inh
CCN1C(=O)/C(=C\c2cccn2-c2ccc([N+](=O)[O-])cc2)N(CC)C1=S	-3%	-7	-13%	-1	8%	2%
c1ccc2c(OCCCN3CCCCCC3)cccc2c1	-16%	1	-8%	-2	?	-4%
CCOC(=O)Oc1ccc2c(=O)c(Oc3cccc(C)c3)coc2c1	165%	24	-35%	21*	37%	-37%
N=C(N)CCNC(=O)[C@@H]1CCC(N)=N1	·	·	·	·	·	-1%
COc1ncnc2c1oc1nc(CC(C)C)c3c(c12)CC(C)(C)OC3	?	-14	1%	-2	2.1µM*	5%
Cc1ccc(-c2csc(NC(=O)c3ccccc3Cl)c2C(=O)O)cc1	40%	40*	-1%	23*	15%	-1%
Cn1cc(CN(CCO)Cc2cccs2)c(-c2ccccc2F)n1	?	-7	0%	1	2%	-2%
O=C(c1ccc(Cn2c(=S)[nH]c3cc4c(cc3c2=O)OCO4)cc1)N1CCN(c2ncccn2)CC1	?	-7	2%	-4	12µM*	15%
O=S(=O)(c1ccc2c(c1)OCCO2)N1CCN(S(=O)(=O)c2ccccn2)CC1	·	-3	-4%	0	·	·
CC(C)N(C(=O)CSc1nc2ccccc2n1Cc1ccccc1)C(C)C	1%	5	-2%	1	?	-1%
CC(=O)N(CN1C(=O)CCC1=O)c1cccc(Cl)c1	16%	-2	-4%	7	1%	-4%
O=c1cccc2n1CC1CC2CN(Cc2c(Cl)cccc2Cl)C1 (stereo not given)	·	-5	1%	-7	-14%	-43%
Cc1ccc(/C=C/S(=O)(=O)NCC(=O)OCC(=O)Nc2c(F)cccc2F)cc1	-28%	·	2%	·	?	·
COC(=O)c1ccc(C2c3[nH]c4ccccc4c3C[C@H]3C(=O)N(C4CC4)CC(=O)N23)cc1 (stereo not given in full)	?	-12	0%	-5	?	4%
Cc1ccc(-c2c[n+](Cc3cccc(Cl)c3)c3n2CCC3)cc1	?	2	-4%	-4	?	-5%
CCCC[n+]1ccn(-c2nc3c([N+](=O)[O-])cccc3n2C)c1	2.1µM*	-5	-7%	1	13µM*	4%
Cc1cc(Cl)c2oc(C(=O)NCC(C)(C)N3CCOCC3)c(C)c2c1	22%	37	-9%	18*	?	-14%
COC(=O)N/N=C(\C)c1cccs1	11%	17	1%	11*	0%	5%
CC(=O)N(C)c1ccc(NC(=O)Nc2ccc(C)cc2)cc1	45%	74	0%	30	37%	-9%
COc1ccc(NC(=O)N/C=C/c2ccccc2)cc1	160%	103*	-6%	35*	136%	·
Cc1ccc(OCC(=O)N2CCc3ccccc32)cc1	100%	84*	-25%	76*	118%	-17%
Cc1cc(C)n(-c2cc(C(C)(C)C)nc3c(-c4ccc(Cl)cc4)cnn23)n1	?	64*	-29%	29*	?	-52%
CN(CCOc1ccccc1)C(=O)C1CCC(=O)N(CCN2CCOCC2)C1 (stereo not given)	?	12	-3%	1	-7%	5%
Cc1c(/C=C/C(=O)c2cccs2)cnn1C	14%	96*	-39%	33*	151%	0%
O=C(Cc1ccc(Br)cc1)N1CCN(c2ccccc2O)CC1	·	95*	-5%	36*	7%	-20%
SMILES	Pf growth 96h	Shiga toxin inh	SARS PLP yeast	CHX counter	Pf growth 48h	NS1 function inh
NC(=Nc1ccc(N)cc1)C(N)=Nc1ccc(N)cc1	?	-3	0%	-4	32%	9%
COc1ccc(NC(=O)CCC(=O)c2cccs2)c(OC)c1	-5%	77*	1%	31*	12%	3%
COc1ccc(-c2cc3ccccc3oc2=O)cc1NC(=S)NC(=O)c1ccc2c(c1)OCCO2	0%	115*	6%	63*	90%	13%
CC(C)(Oc1ccc(Cl)cc1)C(=O)OCC(=O)N1CCCC1	17%	9	-1%	-2	3%	-1%
CCOc1ccc(/C=C(\C(=O)O)c2ccc(S(=O)(=O)N3CCCCC3)s2)cc1OC	·	·	0%	·	·	·
CC(C)(C)[C@H]1C=C(C(=O)NCc2nc3ccccc3[nH]2)O[C@@H](OCCCCO)C1	10µM*	-12	-3%	-3	?	2%
Cc1cccnc1NC(=O)c1ccc(OCc2c(C)noc2C)cc1	58%	52*	0%	22*	41%	3%
CCn1nnc(NC(=O)C(C)Oc2ccc(Cl)cc2Cl)n1 (stereo not given)	35%	-12	-6%	7	-7%	-49%
O=C(CN1CCN(S(=O)(=O)c2ccccc2)CC1)Nc1ccccc1C(=O)c1ccccc1	4.7µM*	-13	-11%	-3	13µM*	?
Cc1cccc(NC(=O)c2cc(=O)c3ccccc3o2)c1	-19%	27	-2%	24*	22%	-8%
Cc1cc(=O)[nH]c(SCC(=O)c2ccc(C)c(C)c2)n1	42%	62	-16%	13	34%	-16%
NNc1cc(C(=O)O)ccc1Cl	3%	12	0%	-1	9%	-1%
COc1cc2ncnc(NCCCN3CCOCC3)c2cc1OC	?	-7	1%	-1	?	-2%
Cc1ccc(C(=O)OCC(=O)NC2CCCCCC2)c(C)c1	84%	·	1%	·	30%	·
CCOC(=O)CN1N=C(/C=C/c2ccc(C(C)C)cc2)CCC1=O	84%	37	-9%	35*	112%	·
CCOc1ccccc1NC(=O)CSc1nnnn1-c1ccc(C(=O)OC)cc1	4.1µM*	-5	-7%	-6	13%	-5%
CCc1ccc(CCC(=O)O)nc1	·	·	·	·	·	-3%
c1ccc(Cn2c[n+](Cc3ccccc3)cn2)cc1	2%	4	1%	11	-2%	-2%
O=C(Nc1ccccc1)Nc1ccccc1Br	203%	117*	-2%	68*	161%	·
CCC(CO)Oc1cc(NCc2ccccc2Cl)c2ncn(C(C)C)c2c1 (stereo not given)	?	·	2%	·	3.3µM*	·
O=c1c2sccc2n(Cc2cc(=O)n3ccccc3n2)c(=O)n1-c1ccccc1	4.7µM*	-5	15%	1	0%	9%
CCN(CC)CCNC(=O)c1ccc(NC(=O)c2ccc(F)cc2F)cc1	27%	-3	0%	11	35%	·
O=C(CNC(=O)c1ccccc1)N/N=C/C=C/c1ccccc1	121%	-6	0%	-2	22%	10%
O=C(NNC(=O)c1cccnc1SCc1cccc([N+](=O)[O-])c1)c1ccccn1	98%	-9	-2%	5	5.2µM*	-1%
COc1ccccc1/C=C1\CCC(C2CCCC2)C1=O (stereo not given)	15µM*	43*	5%	34*	57%	3%
